# In PubChem BioAssay (NCI):
# This is part of a sample that, as a whole, favours compounds with a hit. Of some 83,000 tested, about 20% had one in any assay.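 Step 1: grow cells in 96-well plates. Step 2: add test compound at a single concentration. Step 3: incubate 48 h. Step 4: record percent growth.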 Unmarked numbers belong to inactive results. The source made the active and inactive calls.
# Test system: ACHN renal
# Test: NCI-60 one-dose screen, 48 h (100 = growth as untreated, 0 = no growth, -100 = all killed)
# Settings: 10 µM unless noted
# Procedure: Growth inhibition of the ACHN human tumor cell line is measured as a screen for anti-cancer activity. Cells are grown in 96 well plates and exposed to the test compound for 48 hours. Compounds are tested at a single concentration, which is 10^-5 M for most compounds. The reported endpoint is percent growth (GI% or GIPRCNT), where numbers from 0 - 100% represent growth inhibition, and numbers from -100% - 0 represent cell death. For example, a value of 40 represents 60% growth inhibition. A value of 0 means no net growth occurred over the course of the experiment. A value of -40 indicates 40% of cells at the beginning of the experiment died by the end of the experiment. A value of -100 means all cells are dead at the end of the experiment.
# NCI-60 Human Tumor Cell Lines Screen was performed using the standard one-dose NCI protocol, which is described in more detail at https://dtp.cancer.gov/discovery_development/nci-60/default.htm.
# Compounds with GIPRCNT values below 10 were considered active. Activity score was based on GIPRCNT using the following formula: […]
# Score is 0 for GIPRCNT values of 100 or above, 50 for GIPRCNT values of 0, and 100 for GIPRCNT values of -100.
row,Structure (SMILES),growth
1,COc1ccc(C2CC(c3ccccc3)=NN2C(=O)c2cc(OC)c(OC)c(OC)c2)cc1O (stereo not given),37.5%
2,CN(C)CCn1c(=O)c2ccccc2n2nc3ccccc3c12,46.6%
3,Cc1[nH]n(-c2cccc(Cl)c2)c(=O)c1/C=C1\C=c2ccccc2=CC1=O,-36.1% (active)
4,Cc1c(O)cc(-c2cnc(N/N=C/c3ccccc3)s2)c(O)c1C,99.4%
5,O=C(NCc1ccc(Cn2c(=O)sn(-c3ccccc3)c2=O)cc1)OCc1ccc2cccc(O)c2n1,-99.9% (active)
6,CCOC(=O)c1[nH]cc2c1CCc1sc(Nc3ccccn3)nc1-2,76.6%
7,COc1cc(N2C(=O)[C@H](Cl)C2c2ccc(SC)cc2)cc(OC)c1OC (stereo not given in full),30.3%
8,COc1ccccc1/C=C/C(=O)Nc1ccc(F)cc1,101%
9,Cn1c2ccccc2c2c3c(c4c5cc(Br)ccc5n(C)c4c21)C(=O)N(O)C3=O,-23% (active)
10,CN1CCOCCN(C)Cc2ccc3ccc(cc3c2)CN(C)CCOCCN(C)Cc2ccc3ccc(cc3c2)C1,98.5%
11,CCCCC#Cc1c(I)n(C2OC(CO[Si](C)(C)C(C)(C)C)C3OC(C)(C)OC32)c(=O)n(C(=O)c2ccccc2)c1=O (stereo not given),50.6%
12,Oc1c(I)cc(I)cc1CN(Cc1ccccn1)Cc1ccccn1,10.4%
13,CC1(C)CC[C@]23CC[C@]4(C)[C@H](CC[C@@H]5[C@@]6(C)CCNCC(C)(C)[C@@H]6CC[C@]54C)[C@H]2[C@H]1OC3,106%
14,COc1cc(C[C@H]2COc3cc(O)cc(O)c3C2=O)ccc1O,41.7%
15,CSc1ccc2c3c(n(C[C@H](O)CO)c(=O)c2c1)-c1ccccc1C3=O,-41% (active)
16,CC(C)(C)OC(=O)CN1CCc2c(sc3ncnc(N4CCN(c5ccc(F)cc5)CC4)c23)C1,85.7%
17,O=CCCCOCc1ccccc1,101%
18,CCOC(=O)NCCCC(=O)NCCc1ccccc1,111%
19,O=C(/C=C/c1ccco1)Nc1ncc(Cc2cc(Cl)ccc2Cl)s1,35.7%
20,C#Cc1cccc(Nc2ncnc3cc(NC(=O)CCl)ccc23)c1,-95.9% (active)

row,Structure (SMILES),growth
1,O=C1Nc2ccc(Cl)cc2/C1=C/c1ccc[nH]1,59.6%
2,Clc1ccc(-c2nc(C(Cl)Cl)nc3cc(-c4ccccc4)nn23)cc1,-52.8% (active)
3,O=C(NC1CCC(Br)CC1)C1CCCC(S(=O)(=O)NC2CCCCC2)C1 (stereo not given),15.9% [25 µM]
4,N#Cc1ccccc1-c1ccc(CN2C(=O)S/C(=C\c3ccc(Br)cc3)C2=O)cc1,104%
5,Cn1cc(-c2nonc2-c2c[nH]c3ccccc23)c2cc(Br)ccc21,40.3%
6,O=[N+]([O-])c1ccccc1Nc1ccc2ccccc2c1,99.2%
7,O=C(/C=C/c1ccccc1)c1ccc(-n2cc(CN3CCN(c4cc5c(cc4F)c(=O)c(C(=O)O)cn5C4CC4)CC3)nn2)cc1,93.5%
8,Nc1cc(-c2ccc(Cl)cc2)nn1-c1nnc(/C=C/c2ccco2)c(=O)[nH]1,29.4%
9,O=C(Nc1cc(Cl)ccc1O)c1ccccc1Nc1ccnc(C(F)(F)F)c1,7.95% (active)
10,O=c1oc2ccccc2cc1-c1nn(-c2ccccc2)cc1-c1nn[nH]n1,99.9%
11,COc1ccc(-c2cn(Cc3cc4ccccc4s3)nn2)cc1OCCN1CCCCC1,89.4%
12,Cc1ncc(C(=O)Nc2ccc(CN3CCN(C)CC3)c(C(F)(F)F)c2)cc1C#Cc1cnc(N)c2ccc(C#N)cc12,-79.6% (active)
13,COc1cc(-c2ccc[nH]2)[nH]c1/C=C1\N=C(C)C(CC(=O)OCC(C)(C)C)=C1C,-83.2% (active)
14,c1ccc(Nc2nc3c(s2)CCc2c[nH]cc2-3)nc1,92.3%
15,CCN1CCN(CCNc2nccc(-c3c(-c4ccc(F)c(O)c4)nc4occn34)n2)S1(=O)=O,16.5%
16,ClC(Cl)c1nc(-c2ccccc2)n2nc(-c3ccccc3)cc2n1,-57% (active)
17,O=S(=O)(Nc1cc(F)cc(F)c1)c1ccc(-c2cnc(C3CC3)o2)cc1,43.5%
18,COc1ccc(C2[C@@H](Cl)C(=O)N2c2cc(OC)c(OC)c(OC)c2)cc1Cl (stereo not given in full),33.6%
19,CC1(C)CC[C@]2(CO)CC[C@]3(C)[C@](O)([C@H](O)C[C@@H]4[C@@]5(C)CCCNC(C)(C)[C@@H]5CC[C@]43C)[C@@H]2C1,108%
20,Nc1ncnc2c1N=C(c1ccc(F)cc1)CC(c1cccc(Nc3ccnc4cc(Cl)ccc34)c1)N2 (stereo not given),96.3%
